Hits are enriched below; roughly 3.9% of the tested compounds scored in any of these assays.
Bead autofluor: flagged as autofluorescent in microsphere protease counterscreen; compound autofluorescence counterscreen, microsphere flow cytometry; hits give high values; fluorescence intensity (no concentration beside the values); hit rate 3.1% among 360,000; AID 624483; in the data active = fluorescence intensity above about 16000; inconclusive = no clear call, values can overlap the other calls
Anthrax LF prot: Bacillus anthracis LF protease inhibitors, primary screen, biochemical, multiplex microsphere, MLPCN library; multiplex microsphere protease cleavage assay; inhibition, % at 10 µM; hit rate 0.12% among 360,000; AID 588501, 2011
CCHF vOTU inh: CCHFV vOTU protease inhibitors, primary screen, biochemical, Pep-AMC substrate, fluorescence; Crimean-Congo hemorrhagic fever virus L polyprotein viral ovarian tumor (vOTU) protease …; inhibition, % at 11.5 µM; hit rate 0.55% among 370,000; AID 651958, 2012; in the data active = inhibition above about 30%
BoNT-F LC inh: BoNT/F light chain protease inhibitors, primary screen, biochemical, flow cytometry, MLPCN library; Botulinum neurotoxin type F light chain protease (Clostridium botulinum); Multiplex microsphere protease cleavage assay; inhibition, % at 10 µM; hit rate 0.22% among 360,000; AID 588497, 2011; in the data active = inhibition above about 35%, passing the limit was not always enough; inconclusive = no clear call, values can overlap the other calls
3CLpro inhibitor: SARS-CoV 3CLpro protease inhibitors, primary screen, biochemical, quenched FRET. Replicase polyprotein 1ab (Severe acute respiratory syndrome coronavirus), P0C6X7. recombinant SARS-CoV 3CLpro, quenched FRET peptide cleavage. inhibition, % at 6 µM. hit rate 0.14% among 290,000. AID 1706, 2009; in the data active = inhibition above about 12%
BoNT A protease: BoNT/A light chain protease inhibitors, primary screen, biochemical, flow cytometry, MLPCN library | Botulinum neurotoxin type A light chain protease (Clostridium botulinum A str. ATCC 3502) | multiplex microsphere protease substrate cleavage | inhibition, % at 10 µM | hit rate 0.17% among 360,000 | AID 588499, 2011
BoNTA LC inh 2: BoNT/A light chain protease inhibitors, confirmation, biochemical, flow cytometry, cherry pick 2; hit rate 10% among 150; inhibition, % at 10 µM; shares compounds with BoNT A protease; multiplex microsphere protease cleavage assay; in the data active = inhibition above about 24%
Anthrax LF CP2: Bacillus anthracis LF protease inhibitors, confirmation, biochemical, multiplex microsphere; shares compounds with BoNT A protease; multiplex microsphere protease cleavage assay; inhibition, % at 10 µM; hit rate 7% among 150; in the data active = inhibition above about 25%
BoNT-F LC CP2: BoNT/F light chain protease inhibitors, confirmation, biochemical, flow cytometry, cherry pick 2; multiplex microsphere protease cleavage assay; inhibition, % at 10 µM; AID 602336, 2012; hit rate 7% among 150; shares compounds with BoNT A protease; in the data active = inhibition above about 25%
Numbers stand for hits; i = inactive; ? = inconclusive; nt = no result given. Cut-off read from the data, not from the text of the source, unless noted: active = inhibition above about 30%; inconclusive = no clear call, values can overlap the other calls; inactive = below that.

SMILES | Bead autofluor | Anthrax LF prot | CCHF vOTU inh | BoNT-F LC inh | 3CLpro inhibitor | BoNT A protease | BoNTA LC inh 2 | Anthrax LF CP2 | BoNT-F LC CP2
CC(=O)c1cccc(NC(=O)CCN2C(=O)C3C4CCC(C4)C3C2=O)c1 (stereo not drawn) | ? | i | i | i | i | i | nt | nt | nt
Cc1c(C(=O)NCc2ccc3c(c2)cc(C)n3C)cccc1[N+](=O)[O-] | i | i | i | i | i | 77.9 | i | i | i
Cc1ccc(S(=O)(=O)NCc2ccccc2)cc1C(=O)NCCc1ccc(S(N)(=O)=O)cc1 | i | i | i | i | nt | i | nt | nt | nt
COc1ccc(NC(=O)c2cc(S(=O)(=O)N3CCCC3)ccc2C)cn1 | i | 44.9 | i | 73.3 | nt | i | i | i | i
Cc1ccc(S(=O)(=O)NCc2ccc3[nH]c(C)cc3c2)cc1 | i | i | i | i | i | i | i | i | i
O=C(CCc1nc2ccccc2c(=O)[nH]1)NCCN1C(=O)S/C(=C\c2ccc(Cl)cc2Cl)C1=O | nt | nt | i | nt | nt | nt | nt | nt | nt
Cc1cc2cc(CNC(=O)c3ccc(Br)o3)ccc2n1C | i | i | i | i | nt | 62.1 | i | i | i
COC(=O)[C@]12C[C@H](CC(=O)NCC3CCCCC3)C(=O)N(CCc3ccc(OC)c(OC)c3)C1=C[C@H](C1CCCC1)O[C@@H]2C | nt | nt | i | nt | nt | nt | nt | nt | nt
Cc1cc(Br)ccc1SCC(=O)OCC(=O)Nc1ccc2[nH]c(=O)[nH]c2c1 | i | 36.3 | i | 61.8 | nt | i | i | i | i
COc1cc2c(cc1OC)CN(S(=O)(=O)c1ccc(Cl)nc1)CC2 | i | i | i | i | nt | i | nt | nt | nt
COc1ccccc1Cc1c(-c2ccc(C)cc2)nc2cc(C)c(Br)c(C)n12 | i | i | i | i | nt | i | i | i | i
Cc1cc2nc(-c3cccc(Br)c3)c(Cc3cccc(Cl)c3)n2c(C)c1Br | i | i | i | i | nt | i | i | i | 44.8
COc1ccccc1N1CCN(c2ccc3c(c2)S(=O)(=O)c2cccc(C(=O)NCc4ccc(F)cc4)c2C3=O)CC1 | i | i | i | i | nt | i | i | i | i
COc1ccccc1Cc1c(-c2ccccc2)nc2cc(C)c(Br)c(C)n12 | i | i | i | i | nt | i | i | i | i
COc1ccc2cc(C3=CC(=O)CC(C)(C)C3=O)ccc2c1 | i | 32 | i | i | nt | i | i | i | i
O=C(CCl)Nc1cccc(-c2cnc3ccccc3n2)c1 | i | i | i | i | i | i | nt | nt | nt
Cc1cccc(NC(=O)NCc2ccc3c(c2)cc(C)n3C)c1 | i | i | i | i | i | 58.5 | i | i | i
COCCCN1C(=O)[C@H](CC(=O)NCCCCc2ccccc2)[C@]2(C(=O)OC)CCCCC=C12 | nt | nt | i | nt | nt | nt | nt | nt | nt
Cc1cc2cc(CNC(=O)c3ccc(S(=O)(=O)N4CCCCC4)cc3)ccc2[nH]1 | i | i | i | i | i | 44 | i | i | i
Cc1cc2cc(CNC(=O)c3ccc(S(=O)(=O)N(C)C)cc3)ccc2n1C | i | i | i | i | i | 82 | i | i | i
Cc1cc2cc(CNC(=O)c3cccc([N+](=O)[O-])c3)ccc2[nH]1 | i | i | i | i | i | 78.8 | 26.8 | i | i
O=C(OCC(=O)c1c[nH]c2ccccc12)c1cc(Br)ccc1O | i | i | i | i | i | i | i | i | i
O=C(NCc1ccc(OC(F)(F)F)cc1)c1cccc2c1C(=O)c1ccc(N3CCC(Cc4ccccc4)CC3)cc1S2(=O)=O | i | i | i | i | nt | i | i | i | i
Cc1cc2ccccc2n1CCNC(=O)Cc1ccccc1 | i | i | i | i | i | 72.2 | 24.0 | 30.1 | i
Cc1nc2ccc(NC(=O)c3cccc(S(=O)(=O)N4CC(C)OC(C)C4)c3)cc2s1 (stereo not drawn) | i | 30.5 | i | i | i | i | i | i | i
O=C(COc1ccccc1)OCC(=O)c1c[nH]c2ccccc12 | i | i | i | i | nt | i | i | i | i
Cc1cc2cc(CNC(=O)Cc3cccs3)ccc2n1C | i | i | nt | i | nt | 74.8 | i | i | i
Cc1c(NC(=O)c2ccco2)c(=O)n(-c2ccccc2)n1C | i | i | i | ? | i | i | nt | nt | nt

Screening results (PubChem)
